Laboratory results as given in PubChem BioAssay (Tox21).
Records with an inconclusive call do not appear. Calls of active or inactive are those of the source. Unless noted, calls come from the whole dose curve; as a rule, active = well fitted curve in the direction sought with a large enough effect in the repeat runs; inconclusive = weak or mixed curves; inactive = no such curve, though single readings can be large; an effect the other way counts as inactive or inconclusive.

Tests used:
[1] = qHTS assay to identify small molecule agonists of the peroxisome proliferator-activated receptor delta (PPARd) signaling pathway - cell viability counter screen (AID 743211); note: nearly all actives have a fitted effect of over 55% in size; note: potency is the fitted concentration of half-maximal effect
Summary of the method: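 In the same wells used for beta-lactamase reporter measurement, cytotoxicity is scored by CellTiter-Glo. HEK293H PPARd-bla cells receive compound for 17 h at 37C following a 5 h settling period.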

[2] = biological target: Peroxisome proliferator-activated receptor delta (Homo sapiens) (UniProt Q03181); assay: qHTS assay to identify small molecule agonists of the peroxisome proliferator-activated receptor delta (PPARd) signaling pathway (AID 743212; calls by dose curve; note: % is set by controls: 0 for no effect and ±100 for the full control effect)
Peroxisome proliferator-activated receptor delta (Homo sapiens), sequence (Q03181 whole entry, looked up): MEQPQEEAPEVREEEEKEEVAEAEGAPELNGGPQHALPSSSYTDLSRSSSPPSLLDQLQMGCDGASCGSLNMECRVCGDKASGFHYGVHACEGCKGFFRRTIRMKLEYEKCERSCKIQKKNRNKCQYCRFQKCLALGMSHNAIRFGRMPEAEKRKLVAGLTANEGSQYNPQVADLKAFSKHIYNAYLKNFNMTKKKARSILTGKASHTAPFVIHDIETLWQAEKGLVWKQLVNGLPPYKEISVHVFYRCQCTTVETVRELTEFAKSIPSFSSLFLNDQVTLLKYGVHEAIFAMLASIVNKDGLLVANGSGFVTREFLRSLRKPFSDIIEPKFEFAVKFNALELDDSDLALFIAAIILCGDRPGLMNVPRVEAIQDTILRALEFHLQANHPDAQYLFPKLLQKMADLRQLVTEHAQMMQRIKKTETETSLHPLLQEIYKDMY
Summary of the method: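 Quantitative high-throughput agonist screen in a HEK293H beta-lactamase reporter line under UAS control. Compounds in DMSO, at 37 C. Fluorescence read after 2 h with FRET substrate at room temperature.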

[3] = qHTS assay to identify small molecule antagonists of the peroxisome proliferator-activated receptor delta (PPARd) signaling pathway - cell viability counter screen (AID 743213); note: nearly all actives have a fitted effect of over 50% in size; note: potency is the fitted concentration of half-maximal effect
Summary of the method: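 Agonist-stimulated (L165041, 300 nM final) HEK293H PPARd UAS-bla cells are exposed to compounds for 17 h at 37 C, and ATP-based luminescence (CellTiter-Glo) from the same wells reports cytotoxicity.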

[4] = biological target: Peroxisome proliferator-activated receptor delta (Homo sapiens) (UniProt Q03181); assay: qHTS assay to identify small molecule antagonists of the peroxisome proliferator-activated receptor delta (PPARd) signaling pathway (AID 743215; active = well fitted inhibition curve with a large enough effect in the signal ratio in the repeat runs, not every such curve was filed as active; the % refers to the signal ratio; note: series mostly up to about 62 µM; % is set by controls: 0 for no effect and ±100 for the full control effect)
Summary of the method: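 Inhibition of L165041-driven (300 nM final) PPARd signaling is scored in HEK293H UAS-bla cells. Exposure lasts 17 h at 37 C; beta-lactamase activity is then read by FRET substrate fluorescence after 2 h at room temperature.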

[5] = biological target: Bile acid receptor (Homo sapiens) (UniProt Q96RI1); assay: qHTS assay to identify small molecule antagonists of the farnesoid-X-receptor (FXR) signaling pathway (AID 743217; active = well fitted inhibition curve with a large enough effect in the signal ratio in the repeat runs, not every such curve was filed as active; the % refers to the signal ratio; note: % is set by controls: 0 for no effect and ±100 for the full control effect)
Bile acid receptor (Homo sapiens), sequence (Q96RI1 whole entry, looked up): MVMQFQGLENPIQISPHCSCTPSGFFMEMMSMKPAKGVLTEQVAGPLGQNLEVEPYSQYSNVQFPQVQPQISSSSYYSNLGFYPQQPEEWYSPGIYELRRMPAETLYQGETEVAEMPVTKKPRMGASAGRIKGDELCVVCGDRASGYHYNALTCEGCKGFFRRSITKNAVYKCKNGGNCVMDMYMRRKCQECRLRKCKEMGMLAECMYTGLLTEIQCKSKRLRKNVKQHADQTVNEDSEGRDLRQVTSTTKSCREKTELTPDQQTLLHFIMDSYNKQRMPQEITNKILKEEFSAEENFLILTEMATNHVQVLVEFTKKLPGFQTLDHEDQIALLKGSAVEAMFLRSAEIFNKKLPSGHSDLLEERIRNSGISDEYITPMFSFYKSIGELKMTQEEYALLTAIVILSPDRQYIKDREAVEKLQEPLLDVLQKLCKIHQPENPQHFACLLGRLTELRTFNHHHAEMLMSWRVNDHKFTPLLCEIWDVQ
Summary of the method: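 Antagonist mode against 50 uM (final) chenodeoxycholic acid stimulation in FXR-bla HEK 293T cells, 16 h at 37 °C. Inhibition detected as reduced beta-lactamase activity via LiveBLAzer B/G FRET fluorescence after 2 h at room temperature.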

[6] = qHTS assay to identify small molecule agonists of the farnesoid-X-receptor (FXR) signaling pathway - cell viability counter screen (AID 743218); note: nearly all actives have a fitted effect of over 45% in size; note: potency is the fitted concentration of half-maximal effect
Summary of the method: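 Cytotoxicity counter-screen run in parallel, same wells: FXR-UAS-bla HEK 293T cells dosed 16 h at 37 C, viability read by CellTiter-Glo luminescence after 30 min at room temperature.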

[7] = qHTS assay to identify small molecule antagonists of the farnesoid-X-receptor (FXR) signaling pathway - cell viability counter screen (AID 743221; active = well fitted cell-killing curve with a large enough effect in the repeat runs, not every such curve was filed as active; note: nearly all actives have a fitted effect of over 50% in size; note: potency is the fitted concentration of half-maximal effect)
Summary of the method: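 Here viability was scored by luminescence after CellTiter-Glo addition to wells already read for beta-lactamase. Prior treatment: compound plus CDCA (50 uM final), 16 h, 37 C, HEK 293T FXR-bla cells.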

[8] = qHTS assay to identify small molecule agonists of the vitamin D receptor (VDR) signaling pathway - cell viability counter screen (AID 743224); note: nearly all actives have a fitted effect of over 50% in size; note: potency is the fitted concentration of half-maximal effect
Summary of the method: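 Viability is measured in the same wells as the VDR-bla reporter assay: after 16 h compound treatment and 2 h substrate loading, CellTiter-Glo is added and luminescence read 30 min later.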

[9] = qHTS assay to identify small molecule antagonists of the vitamin D receptor (VDR) signaling pathway - cell viability counter screen (AID 743225); note: % is set by controls: 0 for no effect and ±100 for the full control effect; nearly all actives have a fitted effect of over 50% in size
Summary of the method: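 Compounds were pinned onto VDR-bla HEK 293T cells together with 1-alpha,25-dihydroxyvitamin D3 at 3 nM final. After 16 h at 37C and 5% CO2 plus the reporter readout, cell viability was measured by CellTiter-Glo luminescence (30 min, room temperature).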

[10] = qHTS assay to identify small molecule agonists of the endoplasmic reticulum stress response signaling pathway (AID 1159516; active = well fitted activation curve with a large enough effect in the signal ratio in the repeat runs, not every such curve was filed as active; the % refers to the signal ratio; note: % is set by controls: 0 for no effect and ±100 for the full control effect)
Summary of the method: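 Tox21 10K library screened in quantitative HTS format on ESRE-bla HeLa cells, a beta-lactamase reporter under ER stress response element control; 5 hr treatment, FRET read.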

[11] = qHTS assay to identify small molecule agonists of the endoplasmic reticulum stress response signaling pathway - cell viability counter screen (AID 1159517; calls by dose curve)
Summary of the method: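 Counter-screen wells were identical to the reporter wells. Cells were plated at 1,500 per well and dosed for 5 hr, then read for luminescence 30 min after CellTiter-Glo addition.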

[12] = qHTS assay to identify small molecule antagonists of the retinoid-related orphan receptor gamma (ROR-gamma) signaling pathway - cell viability counter screen (AID 1159520); note: nearly all actives have a fitted effect of over 50% in size; note: potency is the fitted concentration of half-maximal effect
Summary of the method: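 Tet-on ROR gamma CHO cells were given compounds for 2 hr, then doxycycline hyclate at 1 uM final, and incubated 16 hr at 37 C. Viability was measured as ATP content by CellTiter-Glo luminescence.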

[13] = biological target: Nuclear receptor ROR-gamma (Homo sapiens) (UniProt P51449); assay: qHTS assay to identify small molecule antagonists of the retinoid-related orphan receptor gamma (ROR-gamma) signaling pathway (AID 1159521; note: nearly all actives have a fitted effect of over 50% in size; note: potency is the fitted concentration of half-maximal effect)
Summary of the method: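 Test compounds were applied to Tet-on RORγ CHO cells 2 h ahead of doxycycline hyclate (1 uM final). Luciferase reporter activity was quantified by luminescence after 16 h at 37 C and 5% CO2.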

[14] = qHTS assay to identify small molecule agonists of the AP-1 signaling pathway - cell viability counter screen (AID 1159525; calls by dose curve; note: nearly all actives have a fitted effect of over 55% in size; note: potency is the fitted concentration of half-maximal effect)
Summary of the method: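 AP-1-bla ME-180 cells in Opti-MEM with 0.5% dialyzed FBS, compound exposure 5 h at 37 C in 15-point titration. Viability read in the same wells as ATP content by CellTiter-Glo luminescence, normalised to tetra-n-octylammonium bromide and DMSO controls.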

[15] = qHTS assay to identify small molecule agonists of the AP-1 signaling pathway (AID 1159526; calls by dose curve; note: potency is the fitted concentration of half-maximal effect)
[16] = biological target: Vitamin D3 receptor (Homo sapiens) (UniProt P11473); assay: qHTS assay to identify small molecule agonists of the vitamin D receptor (VDR) signaling pathway (AID 743222; calls by dose curve; note: % is set by controls: 0 for no effect and ±100 for the full control effect)
Vitamin D3 receptor (Homo sapiens), sequence (P11473 whole entry, looked up): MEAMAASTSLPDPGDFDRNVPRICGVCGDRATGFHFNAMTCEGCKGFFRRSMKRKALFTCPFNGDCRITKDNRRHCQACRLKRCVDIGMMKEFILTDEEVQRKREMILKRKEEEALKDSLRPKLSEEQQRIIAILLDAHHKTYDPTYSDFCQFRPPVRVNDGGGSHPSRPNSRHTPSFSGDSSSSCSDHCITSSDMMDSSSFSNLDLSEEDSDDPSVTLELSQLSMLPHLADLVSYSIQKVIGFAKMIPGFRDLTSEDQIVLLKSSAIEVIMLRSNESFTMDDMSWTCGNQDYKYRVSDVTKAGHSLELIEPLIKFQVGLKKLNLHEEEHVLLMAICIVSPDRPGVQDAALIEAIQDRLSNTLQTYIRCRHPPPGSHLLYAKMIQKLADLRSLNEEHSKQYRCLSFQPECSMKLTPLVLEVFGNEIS
Summary of the method: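 Quantitative HTS agonist-mode screen: compounds in DMSO were pin-transferred onto VDR-bla cells and incubated 16 h at 37C, 5% CO2. Reporter activity was detected with LiveBLAzer B/G FRET substrate after 2 h at room temperature.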

[17] = biological target: Bile acid receptor (Homo sapiens) (UniProt Q96RI1); assay: qHTS assay to identify small molecule agonists of the farnesoid-X-receptor (FXR) signaling pathway (AID 743220; active = well fitted activation curve with a large enough effect in the signal ratio in the repeat runs, not every such curve was filed as active; the % refers to the signal ratio; note: % is set by controls: 0 for no effect and ±100 for the full control effect)
Summary of the method: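 Beta-lactamase reporter under UAS control in GeneBLAzer FXR HEK 293T cells (5000/well) measured with LiveBLAzer FRET substrate after 2 h at room temperature. Compound exposure lasted 16 h at 37C.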

[18] = biological target: Vitamin D3 receptor (Homo sapiens) (UniProt P11473); assay: qHTS assay to identify small molecule antagonists of the vitamin D receptor (VDR) signaling pathway (AID 743223; active = well fitted inhibition curve with a large enough effect in the signal ratio in the repeat runs, not every such curve was filed as active; the % refers to the signal ratio; note: % is set by controls: 0 for no effect and ±100 for the full control effect)
Summary of the method: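 Inhibition of agonist-driven VDR signalling is scored in VDR-bla cells: 3 nM final 1alpha,25-dihydroxyvitamin D3 plus compound, 16 h at 37C, then beta-lactamase detection by FRET substrate fluorescence after 2 h.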

[19] = qHTS assay to identify small molecule agonists of the NFkB signaling pathway - cell viability counter screen (AID 1159515; calls by dose curve; note: nearly all actives have a fitted effect of over 55% in size; note: potency is the fitted concentration of half-maximal effect)
Summary of the method: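 Multiplexed viability readout: after the 5 hr compound exposure and 1.5 hr FRET substrate step, CellTiter-Glo reagent went into the same NFkB-bla ME-180 wells; ATP luminescence was measured after 30 min at room temperature.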

Oc1cccc(Nc2ccccc2)c1
inactive: Potency [1] | Potency [2] | Potency [3] | Potency [4] | Potency [5] | Potency [6] | Potency [7] | Potency [8] | Potency [9] | Potency [10] | Potency [11] | Potency [12] | Potency [13] | Potency [14] | Potency [15]

C[C@@H](CN(C)C)CN1c2ccccc2Sc2ccccc21
active: Potency [1] 23.7 µM | Potency [3] 26.6 µM | Potency [13] 26.6 µM
inactive: Potency [16] | Potency [8] | Potency [9] | Potency [10] | Potency [11] | Potency [14]

O=c1[nH]c2ccc(Cl)cc2o1
inactive: Potency [1] | Potency [2] | Potency [3] | Potency [4] | Potency [6] | Potency [7] | Potency [16] | Potency [8] | Potency [9] | Potency [10] | Potency [11] | Potency [12] | Potency [13] | Potency [14] | Potency [15]

CCOC(=O)c1ccc(I)cc1
inactive: Potency [1] | Potency [2] | Potency [3] | Potency [4] | Potency [5] | Potency [6] | Potency [17] | Potency [7] | Potency [18] | Potency [8] | Potency [9] | Potency [10] | Potency [11] | Potency [12] | Potency [13] | Potency [14]

Cc1ccc(CO)cc1
inactive: Potency [1] | Potency [2] | Potency [3] | Potency [4] | Potency [5] | Potency [6] | Potency [17] | Potency [7] | Potency [16] | Potency [18] | Potency [8] | Potency [9] | Potency [19] | Potency [12] | Potency [13] | Potency [14] | Potency [15]

O=C(CCCN1CC=C(n2c(=O)[nH]c3ccccc32)CC1)c1ccc(F)cc1
inactive: Potency [2] | Potency [4] | Potency [6] | Potency [7] | Potency [8] | Potency [9] | Potency [10] | Potency [11] | Potency [12] | Potency [14] | Potency [15]

CCCCN(CCCC)C(C(N)=O)c1ccc(OC)cc1 (configuration not stated)
inactive: Potency [1] | Potency [2] | Potency [3] | Potency [4] | Potency [7] | Potency [8] | Potency [9] | Potency [19] | Potency [11] | Potency [12] | Potency [15]

CN1CCCC(n2nc(Cc3ccc(Cl)cc3)c3ccccc3c2=O)CC1 (configuration not stated)
active: Potency [6] 21.1 µM | Potency [15] 12 µM
inactive: Potency [1] | Potency [4] | Potency [10] | Potency [11] | Potency [12] | Potency [14]

Cc1cc(=O)c2c(O)c3c(O)cc(=O)c4c3c3c(cc(O)c1c23)C(C)(C)C=4O
active: Potency [1] 0.291 µM | Potency [6] 1.84 µM | Potency [7] 1.84 µM | Potency [8] 0.731 µM | Potency [12] 1.64 µM
inactive: Potency [19] | activation [15] -0.228% [at 15.8 µM]

O=c1cc(-c2ccccc2)oc2ccc3ccccc3c12
inactive: Potency [4] | Potency [13]
active: Potency [1] 17.4 µM | Potency [3] 13.8 µM | Potency [6] 8.71 µM | Potency [7] 19.5 µM | Potency [8] 19.5 µM | Potency [19] 54.9 µM | Potency [12] 27.3 µM | Potency [14] 24.5 µM

COc1cc(C(=O)NCCCCCC(=O)O)cc(OC)c1OC
inactive: Potency [1] | Potency [2] | Potency [3] | Potency [6] | Potency [7] | Potency [18] | Potency [8] | Potency [9] | Potency [10] | Potency [11] | Potency [12] | Potency [14] | Potency [15]
